We go through 18 compounds from PubChem BioAssay.

The inhibition is the change of the read-out against control, counted positive when it falls.

A number with no mark means an inactive call. For part of these data: Measured potencies and affinities stand elsewhere. Calls of active or inactive are those of the source. Unless noted, no rule for the calls is given here.

Test [1] can be described thus: antimalarial activity against Dd2 strain (AID 2302;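 active = growth inhibition above 50% at the single 2 µM test dose, taken to imply half-maximal potency below 2 µM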;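 also: 0% = DMSO untreated growth and 100% = chloroquine plus artemisinin killed control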). Particulars: P. falciparum Dd2 in RBCs, LDH growth readout, 72 h; at 2 µM; active compounds read high.
The nature of test [2]: HepG2 cytotoxicity, primary screen, cytotoxicity control for P. falciparum antimalarial project, cell-based, ATP luminescence (AID 2303;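 active = inhibition above 50%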;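 also: 0% = DMSO wells and 100% = digitonin-killed cells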). Particulars: HepG2 viability, 24-48 h, at 10 µM, active compounds read high.
Test [3] deals with L-lactate dehydrogenase (Plasmodium falciparum (isolate CDC / Honduras)) (UniProt Q27743). Put plainly: PfLDH activity inhibition – cell lysate, 3D7 strain, counter-screen for P. falciparum growth inhibition project (AID 2304).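 Also: 0% = vehicle and 100% = reference inhibitor.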 As to conditions: P. falciparum 3D7 crude extract, LDH APAD/NBT absorbance; at 2 µM; active compounds read high. (A counterscreen serves to expose hits that act by an unwanted route or on another target.)

Test [4] in a line: inhibition of 3D7 malaria parasite growth – strain 3D7 (AID 2306).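 Also: 0% = DMSO wells and 100% = chloroquine plus artemisinin control wells.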 Particulars: P. falciparum 3D7 erythrocytic growth, LDH absorbance, 72 h; at 2 µM; active compounds read high.
Test [5] deals with Calcium-dependent protein kinase 1 (Plasmodium falciparum (isolate 3D7)) (UniProt P62344). Put plainly: PfCDPK1 kinase inhibitors, biochemical, TCAMS library (AID 1159585; cut-off not given, nearly all actives have IC50 up to about 0.98 µM;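 also: inhibitors leave more ATP so luminescence rises with inhibition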). As to conditions: recombinant PfCDPK1, Kinase-Glo ATP depletion luminescence. For orientation: In Kinase-Glo more light means more ATP remaining.
For test [6], the target named is Plasmodium falciparum protein kinase 6 (PK6, PF3D7_1337100) (UniProt Q8IDW1). The test can be described thus: PfPK6 kinase inhibitors, biochemical, TCAMS library (AID 1159586). As to conditions: recombinant PfPK6, Kinase-Glo ATP depletion luminescence.
For test [7], the target named is Protein kinase 7 (PK7), Plasmodium falciparum 3D7 (PF3D7_0213400) (UniProt Q7YTF7). The test can be described thus: inhibition of Plasmodium PK7 catalytic activity – biochemical, TCAMS antimalarial set, Kinase-Glo luminescence (AID 1159587). Particulars: recombinant PfPK7, Kinase-Glo ATP depletion luminescence.
Test [8] has as its target Calcium-dependent protein kinase 4 (Plasmodium falciparum (isolate 3D7)) (UniProt Q8IBS5). Put plainly: PfCDPK4 kinase inhibitors, biochemical, TCAMS library (AID 1159588; cut-off not given, nearly all actives have IC50 up to about 0.91 µM). Particulars: recombinant PfCDPK4, Kinase-Glo ATP depletion luminescence.

Sequence of Plasmodium falciparum protein kinase 6 (PK6, PF3D7_1337100) (Q8IDW1 1-305): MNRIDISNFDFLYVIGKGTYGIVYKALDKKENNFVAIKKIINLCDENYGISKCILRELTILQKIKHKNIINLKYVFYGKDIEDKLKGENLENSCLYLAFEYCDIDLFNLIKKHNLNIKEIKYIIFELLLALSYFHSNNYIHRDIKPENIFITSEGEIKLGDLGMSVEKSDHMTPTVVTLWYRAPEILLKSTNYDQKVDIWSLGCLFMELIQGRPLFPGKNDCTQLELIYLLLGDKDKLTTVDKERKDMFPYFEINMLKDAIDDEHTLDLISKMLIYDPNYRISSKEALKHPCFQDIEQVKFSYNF
Sequence of L-lactate dehydrogenase (Plasmodium falciparum (isolate CDC / Honduras)) (Q27743 whole entry, looked up): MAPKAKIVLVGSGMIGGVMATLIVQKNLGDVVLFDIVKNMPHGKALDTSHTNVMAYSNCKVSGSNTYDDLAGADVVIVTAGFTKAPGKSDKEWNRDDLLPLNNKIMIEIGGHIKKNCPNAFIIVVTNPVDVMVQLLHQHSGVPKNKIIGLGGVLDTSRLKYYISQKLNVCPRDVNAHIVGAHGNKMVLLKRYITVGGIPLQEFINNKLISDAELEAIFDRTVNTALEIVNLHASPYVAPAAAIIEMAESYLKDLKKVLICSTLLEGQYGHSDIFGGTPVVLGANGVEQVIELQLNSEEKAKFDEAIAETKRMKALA
Sequence of Calcium-dependent protein kinase 1 (Plasmodium falciparum (isolate 3D7)) (P62344 whole entry, looked up): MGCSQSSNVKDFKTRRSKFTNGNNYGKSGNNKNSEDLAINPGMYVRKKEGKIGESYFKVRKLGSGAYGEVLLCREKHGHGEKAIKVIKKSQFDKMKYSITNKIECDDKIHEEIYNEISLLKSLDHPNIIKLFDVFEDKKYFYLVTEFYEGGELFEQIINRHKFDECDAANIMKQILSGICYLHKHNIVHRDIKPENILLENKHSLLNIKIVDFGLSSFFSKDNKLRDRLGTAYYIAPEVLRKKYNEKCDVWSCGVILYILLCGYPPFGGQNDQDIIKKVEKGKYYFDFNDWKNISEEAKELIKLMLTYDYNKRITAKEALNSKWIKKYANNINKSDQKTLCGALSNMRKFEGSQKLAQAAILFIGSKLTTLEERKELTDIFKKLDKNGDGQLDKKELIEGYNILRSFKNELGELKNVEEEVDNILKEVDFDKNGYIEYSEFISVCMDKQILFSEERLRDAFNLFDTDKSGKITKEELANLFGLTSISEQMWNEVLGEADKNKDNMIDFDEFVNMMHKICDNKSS
Sequence of Protein kinase 7 (PK7), Plasmodium falciparum 3D7 (PF3D7_0213400) (Q7YTF7 1-343): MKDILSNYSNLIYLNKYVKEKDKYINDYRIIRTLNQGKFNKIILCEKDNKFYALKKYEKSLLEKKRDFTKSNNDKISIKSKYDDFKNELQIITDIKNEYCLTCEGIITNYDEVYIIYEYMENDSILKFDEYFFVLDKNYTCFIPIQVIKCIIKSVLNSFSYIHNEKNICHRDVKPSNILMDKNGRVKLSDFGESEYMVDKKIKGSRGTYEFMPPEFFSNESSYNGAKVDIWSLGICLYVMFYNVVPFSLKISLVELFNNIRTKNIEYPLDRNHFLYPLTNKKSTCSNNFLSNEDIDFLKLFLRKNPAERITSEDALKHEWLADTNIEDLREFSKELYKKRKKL
Sequence of Calcium-dependent protein kinase 4 (Plasmodium falciparum (isolate 3D7)) (Q8IBS5 whole entry, looked up): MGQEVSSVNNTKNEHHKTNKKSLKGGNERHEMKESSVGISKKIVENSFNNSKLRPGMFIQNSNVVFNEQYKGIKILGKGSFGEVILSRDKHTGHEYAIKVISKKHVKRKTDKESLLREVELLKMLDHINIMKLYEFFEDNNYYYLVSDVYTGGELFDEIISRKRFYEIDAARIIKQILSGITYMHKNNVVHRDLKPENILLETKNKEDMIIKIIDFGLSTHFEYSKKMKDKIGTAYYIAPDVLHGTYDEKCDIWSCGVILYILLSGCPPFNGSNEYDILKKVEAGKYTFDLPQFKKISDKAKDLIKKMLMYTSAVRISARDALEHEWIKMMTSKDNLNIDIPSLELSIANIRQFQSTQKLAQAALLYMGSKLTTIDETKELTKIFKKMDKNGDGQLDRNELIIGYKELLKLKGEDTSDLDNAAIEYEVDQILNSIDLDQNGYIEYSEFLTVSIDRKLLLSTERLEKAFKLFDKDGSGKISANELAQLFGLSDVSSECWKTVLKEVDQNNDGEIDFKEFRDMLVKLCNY

`CCCC(C)C(=O)N1CCOC(COCc2cccc(C(F)(F)F)c2)(c2ccc(Cl)cc2)C1` (centres undefined): the values for the growth inhibition in test [1] and in test [4] were 91% (active) and 97% (active), respectively. Also, the inhibition in test [2] is 2%; in test [3], 0%. Also, the outcome in test [5], in test [6], in test [7] and in test [8] was inactive.

In the case of `CC(O)C1CCCCN1C(=O)c1cccc(-c2cccc(-c3nc4ccc(F)cc4[nH]3)c2)c1` (centres undefined), the growth inhibition was 99% (active) in test [1] and 101% (active) in test [4]. Further, the inhibition in test [2] was 42%; in test [3], -2%. The outcome in test [5], in test [6], in test [7] and in test [8] was inactive.

`Cc1nc2ccc3nc(NC(=O)c4ccno4)sc3c2s1`: the results for the growth inhibition in test [1] and in test [4] were 97% (active) and 99% (active), respectively. The inhibition in test [2] is 6%; in test [3] it was 1%. The outcome in test [5], in test [6], in test [7] and in test [8] was inactive.

As to `N#Cc1ccc(-c2ccc(OCC(O)CN3CCCN(C(=O)C(c4ccc5c(c4)OCO5)N4CCN(C/C=C/c5ccccc5)CC4)CC3)cc2)cc1` (centres undefined), the growth inhibition in test [1] was 77% (active); in test [4], 99% (active). Further, the figures for the inhibition in test [2] and in test [3] were 25% and 3%, respectively. Also, the result in test [5], in test [6], in test [7] and in test [8] was inactive.

Turning to `COc1ccc(N2CCN(CCCCNC(=O)c3ccc(NC(=O)c4cc(C(F)(F)F)cc(C(F)(F)F)c4)cc3)CC2)c(OC)c1`, the values for the growth inhibition in test [1] and in test [4] were 99% (active) and 100% (active), respectively. For the same compound, the values for the inhibition in test [2] and in test [3] were 30% and 2%, respectively. For the same compound, the result in test [5], in test [6], in test [7] and in test [8] was inactive.

As for `O=C(Nc1ccc(-c2cccc(-c3nc4ccc(C(F)(F)F)cc4[nH]3)c2)cc1)Nc1ccc(F)c(F)c1F`, the results for the growth inhibition in test [1] and in test [4] were 85% (active) and 99% (active), respectively. Besides, the inhibition in test [2] was 58% (active); in test [3], 1%. Moreover, the result in test [5], in test [6], in test [7] and in test [8] was inactive.

`O=C(NCc1cccc(F)c1)Nc1cccc(-c2ccc(-c3nc4ccc(C(F)(F)F)cc4[nH]3)cc2)c1`: the growth inhibition in test [1] is 20%; in test [4] it was 98% (active). The inhibition in test [2] is 50% (active); in test [3], -4%. Moreover, the result in test [5], in test [6], in test [7] and in test [8] was inactive.

`CC(C)CCN1CCC(Oc2ccc(NC(=O)c3ccc4ncccc4c3)cc2Cl)C1` (centres undefined): the growth inhibition in test [1] was 14%; in test [4], 95% (active). Further, the inhibition in test [2] is 33%; in test [3] it was -4%. Also, the outcome in test [5], in test [6], in test [7] and in test [8] was inactive.

With `Cc1cc(=O)[nH]c(NC#N)n1`, the growth inhibition is 3% in test [1] and 99% (active) in test [4]. Moreover, the inhibition in test [2] is 8%; in test [3] it was 0%. Also, the outcome in test [5], in test [6], in test [7] and in test [8] was inactive.

With `CO/C(=C\C=C\c1cc2cc(Cl)c(Cl)cc2[nH]1)C(=O)NCCCN1CCN(c2cccc(O)c2)CC1`, the results for the growth inhibition in test [1] and in test [4] were 100% (active) and 91% (active), respectively. For the same compound, the inhibition in test [2] was 46%; in test [3], -2%. The outcome in test [5], in test [6], in test [7] and in test [8] was inactive.

For the compound `CC(C)CCNC(=O)C1Cc2c([nH]c3cc(Cl)ccc23)C2(CCN(CCc3ccccc3)CC2)N1` (centres undefined), the growth inhibition in test [1] was 55% (active); in test [4], 103% (active). Besides, the values for the inhibition in test [2] and in test [3] were 17% and 5%, respectively. Moreover, the result in test [5], in test [6], in test [7] and in test [8] was inactive.

For the compound `COc1ccc(S(=O)(=O)Nc2cc(C)cc(Br)c2OC)cc1N1CCN(C(=O)C(Cl)(Cl)Cl)CC1`, the results for the growth inhibition in test [1] and in test [4] were 66% (active) and 91% (active), respectively. The values for the inhibition in test [2] and in test [3] were 9% and 0%, respectively. Further, the result in test [5], in test [6], in test [7] and in test [8] was inactive.

With `O=C1COc2ccc(CNC3CCC(O)(CCc4ccnc5cc6c(cc45)OCCO6)CC3)nc2N1` (centres undefined), the growth inhibition in test [1] is -1%; in test [4], 92% (active). For the same compound, the inhibition in test [2] was -5%; in test [3] it was -6%. Also, the outcome in test [5], in test [6], in test [7] and in test [8] was inactive.

For `O=C(Cc1ccccc1)NC(CCN1CCC(NC(=O)c2ccc(Cl)cc2)CC1)c1ccc(Cl)c(Cl)c1` (centres undefined), the growth inhibition was 23% in test [1] and 85% (active) in test [4]. In addition, the inhibition in test [2] was 17%; in test [3] it was -2%. Besides, the result in test [5], in test [6], in test [7] and in test [8] was inactive.

Take `O=C(Nc1ccc(-c2cccc(-c3nc4ccccc4[nH]3)c2)cc1)c1cnn2cccnc12`: the figures for the growth inhibition in test [1] and in test [4] were 36% and 99% (active), respectively. For the same compound, the results for the inhibition in test [2] and in test [3] were 64% (active) and -1%, respectively. For the same compound, the outcome in test [5], in test [6], in test [7] and in test [8] was inactive.

For the compound `CC(=O)Nc1cccc(CN(Cc2ccc(-c3ccc(CNCc4cccnc4)cn3)cc2)C(=O)Cc2cccnc2)c1`, the growth inhibition in test [1] is 65% (active); in test [4], 97% (active). In addition, the inhibition is -3% in test [2] and -10% in test [3]. Besides, the outcome in test [5], in test [6], in test [7] and in test [8] was inactive.

Take `COc1c(C2=CCN(CCCCNC(=O)c3ccc(-c4ccc(C#N)cc4)cc3)CC2)c(C)cc2c1C(C)(C)CCC2(C)C`: the figures for the growth inhibition in test [1] and in test [4] were 88% (active) and 92% (active), respectively. Moreover, the values for the inhibition in test [2] and in test [3] were 18% and -2%, respectively. Besides, the outcome in test [5], in test [6], in test [7] and in test [8] was inactive.

As to `CCCNC(=O)Nc1ccc(N(C)c2ccnc(NC3CC3)n2)cc1`, the growth inhibition in test [1] is 88% (active); in test [4], 100% (active). Further, the inhibition is 28% in test [2] and -2% in test [3]. Moreover, the result in test [5], in test [6], in test [7] and in test [8] was inactive.
